# According to PubChem BioAssay AID720650 (Broad Institute, 2013):
# Values without a mark were called inactive. The source made the active and inactive calls. How the calls were made is not given here.
# Assay: Biochemical counterscreen for C difficile toxins, absence of UDPG, inhibitor dose response (AID 720650)
# Conditions: series mostly up to 19.5 µM; activity change, negative = inhibition: at the top concentration
SMILES,"activity change, negative = inhibition",AC50
CC(=O)Nc1ccc(S(=O)(=O)Nc2nc3ccccc3nc2-n2ccc(=NC(=O)c3ccc(F)cc3)cc2)cc1,9.83%,–
C=CCNS(=O)(=O)c1nc(C)c(Cl)c(C)c1C#N,-3.36%,–
CCCCn1c(N)c(N(CC)C(=O)c2cccs2)c(=O)[nH]c1=O,–,> 39 µM
Cc1ccc2sc(NNC(=O)C3COc4ccccc4O3)nc2c1C (centres undefined),–,0.238 µM (active)
O=S(=O)(Oc1ccccc1-c1ccccc1)c1ccccc1,-15.6%,–
CCOC(=O)c1sc(=S)[nH]c1C,–,> 39 µM
CC(=O)c1ccc(Nc2ccc(-c3ccccc3F)nn2)cc1,–,> 39 µM
O=C(C[C@@H]1CC[C@H]2[C@@H](COC[C@@H](O)CN2Cc2ccc(Oc3ccccc3)cc2)O1)Nc1nccs1,8.53%,–
O=C(NCCc1cccc(Cl)c1)c1ccc(Cl)c([N+](=O)[O-])c1,-6.18%,–
O=C(Nc1ccc(O)cc1)/C(=C\c1cccs1)NC(=O)c1ccccc1,–,17.1 µM (active)
CC(=O)c1cccc(-c2ccnc3c2CC(C(=O)NCc2ccccc2)O3)c1 (centres undefined),-7.26%,–
COc1ccccc1Nc1nnc(SCc2cc(=O)n3ccsc3n2)s1,–,> 39 µM
COc1ccccc1-n1c(SCC(=O)O)nc2c(sc(=S)n2-c2ccc(Cl)c(C)c2)c1=O,–,> 39 µM
CN1C(=O)c2cc(NC(=O)Nc3ccccc3Cl)ccc2OC[C@H]2O[C@@H](CC(=O)NCCCN3CCOCC3)CC[C@H]21,-6.9% [at 21 µM],–
N#CCCN(C(=O)COC(=O)c1cc(=O)c2ccccc2o1)c1ccccc1,-5.26%,–
COc1ccc(/C=N/N=C2/NC(=O)C(CC(=O)NC(N)=O)S2)cc1 (centres undefined),-11.2%,–
O=c1[nH]c(/C=C\c2ccc(O)c(Cl)c2)nc(O)c1[N+](=O)[O-],–,20 µM (active)
CNC(=O)C[C@@H]1CC[C@@H]2[C@H](COc3ccc(NS(=O)(=O)c4ccccc4C)cc3C(=O)N2C)O1,11.4%,–
Cc1cnc(C(=O)OCC(=O)Nc2ccc(OCc3ccccc3)cc2)cn1,11.9%,–
COc1ccccc1C(=O)Nc1cccc(Oc2c(F)c(F)c(F)c(F)c2F)c1,–,> 39 µM

SMILES,"activity change, negative = inhibition",AC50
Nc1ccc(-c2nc3ccc(N)cc3o2)cc1,–,12.5 µM (active)
CCOc1ccc(S(=O)(=O)NCCC(=O)NCc2ccccn2)cc1,-4.04%,–
CC(N)C(=O)NC(C(=O)N1CCCC1C(=O)NC(c1ccccc1)c1ccccc1)C(C)C (centres undefined),-13.4%,–
COc1ccc(-c2ccc3c(c2)[C@H]2[C@H](CCN2C(=O)Cc2cccnc2)[C@@H](CO)N3C)cc1,–,14.7 µM (active)
CCOCC(=O)Nc1cc(Cl)ccc1C,-3.64%,–
CCCNC(=O)N1CC[C@@H]2[C@@H](CO)N(C)c3ccc(-c4ccccc4)cc3[C@@H]21,–,3.93 µM (active)
CN(C)CCNc1ccc(CO)c2sc3ccc(O)cc3c(=O)c12,–,6.06 µM (active)
O=C(C[C@H]1C[C@@H]2c3cc(NC(=O)c4ccc5c(c4)OCO5)ccc3O[C@@H]2[C@@H](CO)O1)NCc1cccc(F)c1,-15.2%,–
Cc1ccc(S(=O)(=O)Oc2ccccc2/C=C2\SC(=O)NC2=O)cc1,-9.78%,–
COc1cc(Cn2c(-c3ccc(O)c(OC)c3)nc3ccccc32)ccc1O,-12.9%,–
COc1cc(/C=N/NC(=O)Cn2nnc3ccccc32)ccc1O,2.37%,–
O=C(CNS(=O)(=O)c1ccc([N+](=O)[O-])cc1)N/N=C\c1ccc(O)cc1,–,13.2 µM (active)
CCNC(=O)[C@H]1[C@H](CO)[C@H]2Cn3c(ccc(-c4ccccc4)c3=O)[C@H]2N1CC,1.74%,–
COc1cc(/C=N/NC(=O)CSc2ccccn2)ccc1O,-4.05%,–
Oc1ccc(/C=N/n2cc(-c3ccccc3)[nH]c2=S)cc1,–,6.42 µM (active)
O=C(Cn1cc(COc2ccc(Cl)c(Cl)c2)nn1)NS(=O)(=O)c1ccccc1OC(F)(F)F,-6.92%,–
CC(=O)C[C@H]1c2ccccc2S(=O)(=O)N1C1CCCCC1,2.33%,–
C[C@H](CO)N1C[C@H](C)[C@@H](CN(C)C(=O)Nc2ccc(C(F)(F)F)cc2)Oc2c(NS(=O)(=O)c3cn(C)cn3)cccc2C1=O,–,> 39 µM
Cc1c(O)ccc(NC(=O)/C=C/c2ccccc2)c1C,–,> 39 µM
